In the library only some 12% were active in any assay of this set; here they are far more common.
Sm TGR inh – inhibitors of Schistosoma mansoni thioredoxin glutathione reductase; purified TGR, DTNB reduction, TNB absorbance 405 nm; Potency, µM (highest dose often 114 µM), for inactives: at the highest dose activity change, negative = inhibition, hits mostly inhibitors; 360,000 tested, 3% active; AID 485364; also: % is scaled to controls: 0 for no effect and ±100 for the full control effect; nearly all actives have a fitted effect of over 60% in size
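First, TGR (20 nM dispensed) and NADPH were mixed with compound. Second, a 15 min room-temperature incubation followed. Third, further NADPH and then DTNB were added to start the reaction. Finally, TNB absorbance was monitored kinetically.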
Pf growth 48h – P. falciparum growth inhibition at 48 hours (one generation); P. falciparum luciferase growth in erythrocytes, 48 h; Potency, µM (doses to about 28.7 µM), for inactives: top-dose activity change, negative = inhibition, usual class: inhibitors; 310,000 tested, 5.9% active; AID 504832; also: % is scaled to controls: 0 for no effect and ±100 for the full control effect
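In quantitative HTS format, infected erythrocytes bearing luciferase-reporter parasites were treated for a single generation at 37 C. Luminescence after adding detection reagent served as the growth measure.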
SARS PLP yeast – inhibitors of SARS-CoV papain-like protease in yeast; S. cerevisiae expressing SARS-CoV PLpro, growth rescue; Potency, µM (highest dose often 32.9 µM), inactives show at the highest dose activity, positive = growth rescue, usual class: activators; 330,000 tested, 0.19% active; calls by dose curve; also: 0% is about no effect; nearly all actives have a fitted effect of over 55% in size
Pf growth 96h – P. falciparum growth inhibition at 96 hours; P. falciparum luciferase reporter growth, 96 h; Potency, µM (titrated, usually from 28.7 µM), without a hit: at the highest dose activity change, negative = inhibition, hits mostly inhibitors; 320,000 tested, 6.9% active; AID 504834; also: % is scaled to controls: 0 for no effect and ±100 for the full control effect
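Luminescence readout: decreased luciferase signal marks inhibited growth of reporter-expressing P. falciparum in infected red cells (2% hematocrit, 0.05% parasitemia final), exposed to compound two generations (96 h, 37 C, 5% CO2).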
* marks the source's active call; other numbers are inactive results; u = inconclusive; x = not tested or not shown; [ ] = dose if it differs, or a comment. Unless noted, calls follow the shape of the dose curve; as a rule, active = well fitted curve in the direction sought with a large enough effect; inconclusive = small, poorly fitted or top-dose-only effect, or another doubt; inactive = no such curve, though single readings can be large; an effect the other way counts as inactive or inconclusive. Potency is read from the fitted curve at half-maximal effect.

SMILES	Sm TGR inh	Pf growth 48h	SARS PLP yeast	Pf growth 96h
CCOC(=O)C1=C(CNCCc2ccc(Cl)cc2)NC(=O)NC1c1ccc2c(c1)OCO2 (stereo unspecified)	6%	7.4µM*	-2%	x
Oc1c(Cl)cc(Cl)cc1/C=N/NC(=S)NC1CC2C=CC1C2 (stereo unspecified)	-8%	0.83µM*	-4%	u
COCCNC(=O)CSc1nc2cc3c(cc2c(=O)n1CCCCCC(=O)NCc1ccc(OC)cc1)OCO3	16%	x	x	x
COCCOc1ccc(C(F)(F)F)cc1NC(=O)COC(=O)c1cc([N+](=O)[O-])ccc1N1CCOCC1	2%	u	3%	9.3µM*
CCOC(=O)N1CCN(C(=O)CN(Cc2ccc(Cl)cc2)S(=O)(=O)c2ccccc2)CC1	3%	8.3µM*	-10%	u
Cc1cccc(NC(=O)c2cc(-c3ccc(C)s3)nc3ccccc23)n1	2%	10µM*	-7%	36%
O=C(Nc1ccc2c(c1)CN(Cc1ccccc1O)CC2)C1CCCO1 (stereo unspecified)	-14%	u	-1%	3.3µM*
O=C(/C=C/c1cccc(Cl)c1)NNC(=O)c1ccncc1	-14%	5%	0%	5%
COCC(=O)N1CCC(Oc2ccc(C(=O)NCCCn3cccn3)cc2)CC1	1%	-28%	-1%	22%
COc1ccc(O)c(CN2CCC(n3nccc3NC(=O)CCOc3ccccc3)CC2)c1	-11%	13µM*	1%	u
Cc1ccc(C)c(N2CCN(S(=O)(=O)c3ccc4c(c3)CC(=O)N4C)CC2)c1	2%	8.3µM*	21%	0%
CC1COc2ccccc2N1C(=O)c1ccc(Cl)cc1 (stereo unspecified)	22%	8%	0%	32%
CCOC(=O)C1CCN(C(=O)CSCc2nc(-c3ccc(OCC)cc3)oc2C)CC1	-17%	u	-15%	-2%
CCN(Cc1ccc(C#CCCO)cc1)CC1CCCN(CCc2cccc(OC)c2)C1 (stereo unspecified)	-12%	u	-8%	2.1µM*
C=C1CCC2C(C)(C)[C@@H](O)CC[C@@]2(C)[C@@H]1COc1ccc2ccc(=O)oc2c1 (stereo partly specified)	37%	12µM*	-9%	5.2µM*
COC(=O)C1=C(CN2CCN(C)CC2)NC(=O)NC1c1cc(C)ccc1C (stereo unspecified)	5%	u	0%	x
CCN(CC)CCOCCOC(=O)C(CC)(CC)c1ccccc1	15%	-7%	0%	0%
O=[N+]([O-])c1cccnc1N1CCN(Cc2ccc3c(c2)OCO3)CC1	4%	-3%	0%	u
CCOC(=O)Cn1nc(-c2ccccc2)c2cnc3ccc(OCC)cc3c21	-6%	x	x	x
O=C(O)CC(Cc1ccc(Br)cc1)C(=O)O (stereo unspecified)	4%	1%	3%	u
O=C(O)[C@@H]1CCCN1C(=O)c1ccccc1N1C(=O)[C@@H]2Cc3c([nH]c4ccccc34)C(c3cccc(Cl)c3)N2C1=O (stereo partly specified)	-17%	u	4%	10µM*
CCOc1ccc(-c2nc(CN3CCCCC3CCn3cccn3)c(C)o2)cc1 (stereo unspecified)	83%	u	0%	u
CCN(CC)S(=O)(=O)c1ccc(N2CCN(CCO)CC2)nc1	-9%	-2%	26%	4%
CCOc1ccc(C(c2c(O)nc(SC)n(C)c2=O)c2c(O)nc(SC)n(C)c2=O)cc1	16µM*	6%	4%	30%
O=C(N/N=C/c1ccc2c(c1)OCO2)c1cc(-c2ccccc2)nc2ccccc12	4%	u	-6%	12µM*
SMILES	Sm TGR inh	Pf growth 48h	SARS PLP yeast	Pf growth 96h
CCN(CC)Cc1cc(C(=O)O)c(-c2ccccc2)o1	-17%	8%	2%	24%
Cc1ccccc1NC(=O)CCN1C(=O)c2ccccc2Sc2ncccc21	-35%	x	x	x
CC1CCN(C(=O)c2ccc(COc3ccccc3Cl)o2)CC1	u	u	-14%	10µM*
COCCN1C(=O)C(CC(=O)Nc2ccc(C(C)=O)cc2)SC1=Nc1ccccc1 (stereo unspecified)	-23%	u	0%	u
Cc1c(C(=O)N2CCCCC2)c(S(=O)(=O)NCc2ccccc2Cl)c(C)n1C	0%	-11%	-8%	13µM*
Cc1nc(C)c(CC(=O)N2CCc3c([nH]c4ccccc34)C2c2ccccn2)s1 (stereo unspecified)	u	u	2%	10µM*
CCCC(=O)Nc1ccc(C(=O)N/N=C/c2ccc([N+](=O)[O-])o2)cc1	-8%	-92%	-8%	1.7µM*
COc1cc2ccccc2cc1C(=O)N1CCN(c2nc3c(F)cc(F)cc3s2)CC1	-1%	x	x	x
O=C(NCc1ccccc1)c1nc(-c2ccc(Cl)cc2)n2c1CCCCC2	-9%	x	x	x
C=CCN(CC=C)C(=O)COn1nnc2ccc(S(=O)(=O)N3CCOCC3)cc21	9%	-1%	x	-5%
Cc1cc(C)n2nc(C(=O)OCC(=O)c3ccc(F)cc3)nc2n1	-15%	-14%	0%	-3%
CCc1ccccc1NC(=O)CCCn1c(=O)c2cccn2c2ccccc21	7%	x	x	x
CCOC(=O)c1c(NC(=O)c2nc(SC)ncc2Cl)sc(C)c1C	0%	x	x	x
Cc1cc(C(=O)NN=C2CCCC2)c2ccccc2n1	-7%	-2%	-2%	-1%
CC(=O)c1ccc(S(=O)(=O)NCCCC(=O)N(C)Cc2ccc3c(c2)OCO3)cc1	16µM*	u	-2%	u
CCn1c(SCC(=O)N2CCC(C)CC2)nnc1-c1ccccc1O	9%	x	x	x
CCOc1ccc(CC(=O)Nc2c(C(N)=O)oc3ccc(Br)cc23)cc1OCC	9%	x	7%	12µM*
CC(=O)c1cccc(OCC(=O)N(Cc2ccco2)c2c(N)n(Cc3ccccc3)c(=O)[nH]c2=O)c1	-33%	u	-5%	3%
COc1ccc(N(CC(=O)NCc2ccc(F)cc2)C(=O)Cn2nnc(-c3ccc(C)o3)n2)cc1OC	3%	u	-1%	-6%
COc1cc(NC(=S)NCc2cccnc2)cc(OC)c1	u	2%	14%	358%
CCCCN(C(=O)c1ccc(S(=O)(=O)N(C)C)cc1)c1nc2ccccc2s1	-4%	u	-4%	1.9µM*
O=CCCCC=O	x	15µM*	x	12µM*
OC(CNCCC1C=Nc2ccccc21)Cn1c2ccc(Cl)cc2c2cc(Cl)ccc21 (stereo unspecified)	-3%	2.6µM*	-41%	u
COc1cc(C2/C(=C(/O)c3ccc(OCC(C)C)cc3)C(=O)C(=O)N2CCN(C)C)ccc1O (stereo unspecified)	45µM*	9%	3%	12µM*
CC(C)CC(=O)NC(=S)Nc1ccc(NC(=O)c2cccs2)cc1	u	x	7%	5.2µM*
CCCN(C(=O)c1cccc(-n2cccc2)c1)c1c(N)n(Cc2ccccc2)c(=O)[nH]c1=O	6%	u	0%	1%
CC(C)COc1ccc(C(=O)OCC(=O)N(C)CC(=O)Nc2ccc(F)cc2)cc1	7%	6%	-2%	11%

High-throughput results: PubChem BioAssay, National Center for Advancing Translational Sciences (NCATS)
